Measurements published in PubChem BioAssay (NCI).
This is part of a sample that, as a whole, favours compounds with a hit. Of some 83,000 tested, about 20% had one in any assay.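 Assay: single dose, 48 h. Readout: percent growth (0 = no net growth; negative = cell death). Active: <10.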 Values without a mark were called inactive. The source made the active and inactive calls.

Tested on: MDA-MB-468 breast
Test: NCI-60 one-dose screen, 48 h (100 = growth as untreated, 0 = no growth, -100 = all killed)
Conditions: 10 µM unless noted

Row | Structure (SMILES) | growth
1 | O=C(c1ccccc1)C(CCc1ccccn1)CCc1ccccn1 | 108%
2 | CN(C)CCOC(=O)Nc1ccccc1Cl | 113%
3 | COC(=O)c1c2c(c(C)[n+]([O-])c1C)C(=O)C=C(NCc1cccc(OC)c1)C2=O | -67.8% (active)
4 | C=C1C(=O)O[C@H]2[C@H]1CC/C(COC(=O)c1cccc3ccccc13)=C\CC[C@@]1(C)O[C@@H]21 | -45.1% (active)
